Data on four compounds can be found in PubChem BioAssay.

Active and inactive are the calls of the source.

The nature of assay [1]: small molecules captured by biotinylated probe aFSTL3 – biochemical, small-molecule microarray, fluorescence 635/667, stem cell growth factor project, primary screen (AID 1064).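 Further: measures binding of the biotinylated anti-FSTL3 antibody to printed compounds.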 The following applies: higher = more signal.
Assay [2] is described as follows: binders from COS7 lysate, DM2A8 probe, primary screen, torsin A project, cell lysate, small-molecule microarray, fluorescence 635/667 (AID 1065). As to conditions: higher = more signal, COS7 lysate expressing mutant human TOR1A.
Assay [3] in a line: small molecules captured by biotinylated probe aFGF2 – biochemical, small-molecule microarray, fluorescence 635/667, stem cell growth factor project, primary screen (AID 1067).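 Further: measures binding of biotinylated aFGF2 protein to printed compounds on slides; z-score merges feature fluorescence and signal-to-noise across triplicate slides.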 As to conditions: higher = more signal.
Assay [4] is described as follows: small molecules captured by biotinylated probe aFGF10 – biochemical, small-molecule microarray, fluorescence 635/667, stem cell growth factor project, primary screen (AID 1071).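 Further: score merges 667 nm spot intensity and signal to noise from triplicate slides.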 The following applies: higher = more signal.
Assay [5] addresses Neurogenic locus notch homolog protein 2 (Homo sapiens) (UniProt Q04721). The assay can be described thus: small molecules binding Notch2 protein – biochemical, small-molecule microarray, 635 nm fluorescence, stem cell growth factors, primary screen (AID 1073). The following applies: higher = more signal.
In assay [6] the target is Pro-neuregulin-1, membrane-bound isoform (Homo sapiens) (UniProt Q02297). The assay can be described thus: small molecules binding neuregulin-1 protein – biochemical, small-molecule microarray, fluorescence 635/667, psychiatric disease protein project, primary screen (AID 1075).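 Further: score combines 667 nm spot fluorescence with signal to noise.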 The following applies: NRG1 binding, 635 nm fluorescence, higher = more signal.
Assay [7] concerns Neuregulin-1 EGF-like domain. The assay can be described thus: small molecules binding NRG1 EGF domain – biochemical, small-molecule microarray, 635 nm fluorescence, primary screen (AID 1081).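 Further: binding of the protein to compounds printed on small-molecule microarray slides.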 As to conditions: higher = more signal.
Assay [8] can be described thus: FRG1 expression reporter modulators in myotubes – cell-based, C2C12 myotubes, firefly/Renilla luciferase, luminescence, FRG1 inhibition for FSHD, primary screen (AID 1084). As to conditions: FRG1 promoter luciferase, higher = more signal, called active from +8 up or from −8 down.
A short description of assay [9]: small molecules captured by biotinylated probe aFST – biochemical, small-molecule microarray, fluorescence 635/667, stem cell growth factor project, primary screen (AID 1086).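 Further: score merges 667 nm fluorescence with signal-to-noise of each printed compound spot.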 The following applies: higher = more signal.
The nature of assay [10]: binders of probe aHhip on microarray, primary screen, stem cell growth factor project, biochemical, small-molecule microarray, fluorescence 635/667 (AID 1087).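 Further: score merges spot fluorescence at 667nm with spot signal to noise ratio.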 The following applies: higher = more signal.
Assay [11] deals with PRMT1 (protein arginine N-methyltransferase 1). In words: small molecules binding arginine methyltransferase PRMT1 – biochemical, small-molecule microarray, 635 nm fluorescence, primary screen (AID 1088).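 Further: binding of Prmt1 protein to compounds spotted on small-molecule microarray slides.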 As to conditions: higher = more signal.
Assay [12] can be described thus: growth effects on S. cerevisiae YJM789 – YJM789 clinical isolate, OD600, 24 h, basal, primary screen (AID 1089).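 Further: growth of clinical yeast isolate S. cerevisiae YJM 789 seeded 1000 cells per well; test concentration not given here.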 The following applies: higher = more signal, called active from +8 up or from −8 down.
Assay [13] can be described thus: S. pombe growth modifiers, basal conditions – strain 972, OD600, 24 h, no modulator, primary screen (AID 1090).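 Further: basal condition with compound alone and no growth modifier present; test concentration not given here.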 As to conditions: S. pombe 972 growth, higher = more signal, called active from +8 up or from −8 down.
A short description of assay [14]: budding yeast growth modifiers under rapamycin – strain BY4716, OD600, 96 h, primary screen (AID 1091). Further: test concentration not given here. The following applies: S. cerevisiae BY4716 + rapamycin, higher = more signal, called active from +8 up or from −8 down.
Assay [15] addresses Torsin-1A-interacting protein 2 (Homo sapiens) (UniProt Q8NFQ8). In words: small molecules binding lysate-expressed LULL1 – cell lysate, human LULL1 lysate, 635/667 nm fluorescence, primary screen (AID 1092).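 Further: score merges per-feature 667 nm fluorescence with signal-to-noise.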 The following applies: small-molecule microarray, hLULL1 lysate binding, 635 nm fluorescence; higher = more signal.
A short description of assay [16]: optical density change of DRC41 E. coli – strain DRC41, OD650, 24 h, E. coli filamentation project, primary screen (AID 1093).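 Further: MC1000 strain lacking acrAB efflux and sulA so SOS filamentation is blocked; test concentration not given here.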 The following applies: E. coli DRC41 growth, higher = more signal, called active from +8 up or from −8 down.
Assay [17] can be described thus: probe aLefty2 binding to arrayed compounds – biochemical, biotinylated probe, 635/667 nm fluorescence, primary screen (AID 1094).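 Further: score merges spot fluorescence near 667 nm with spot signal-to-noise ratio.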 The following applies: small-molecule microarray, higher = more signal.
For assay [18], the system named is Noggin (protein binding on small-molecule microarray). In words: small molecules binding Noggin protein – biochemical, 635/667 nm fluorescence, primary screen (AID 1095).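 Further: score merges 667 nm feature fluorescence with signal to noise over triplicate slides.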 The following applies: 635 nm fluorescence, higher = more signal.
Assay [19] has as its target Neurogenic locus notch homolog protein 3 (Homo sapiens) (UniProt Q9UM47). The assay can be described thus: small molecules binding NOTCH3 protein – biochemical, 635/667 nm fluorescence, primary screen (AID 1096). The following applies: small-molecule microarray, 635 nm fluorescence, higher = more signal.
Assay [20] in a line: probe aEGFR binding to arrayed compounds – biochemical, biotinylated probe, 635/667 nm fluorescence, primary screen (AID 1097).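 Further: probe is a biotinylated anti-EGFR antibody binding compounds printed on slides; score combines fluorescence near 667 nm and signal to noise of each spot.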 The following applies: small-molecule microarray, higher = more signal.

Sequence of Torsin-1A-interacting protein 2 (Homo sapiens) (Q8NFQ8 whole entry, looked up): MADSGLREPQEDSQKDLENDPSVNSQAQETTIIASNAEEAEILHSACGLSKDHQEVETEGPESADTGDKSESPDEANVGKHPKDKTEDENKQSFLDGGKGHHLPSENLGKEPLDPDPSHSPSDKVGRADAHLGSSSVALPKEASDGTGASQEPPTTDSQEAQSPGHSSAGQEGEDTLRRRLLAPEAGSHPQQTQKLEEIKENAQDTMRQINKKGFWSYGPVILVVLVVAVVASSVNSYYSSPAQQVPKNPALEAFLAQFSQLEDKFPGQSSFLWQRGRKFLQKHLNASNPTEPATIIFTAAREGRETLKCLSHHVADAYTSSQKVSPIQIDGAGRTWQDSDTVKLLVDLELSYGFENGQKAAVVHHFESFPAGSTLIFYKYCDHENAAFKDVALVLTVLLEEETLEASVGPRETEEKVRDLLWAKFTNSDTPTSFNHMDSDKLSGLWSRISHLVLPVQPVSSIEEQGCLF
Sequence of Neurogenic locus notch homolog protein 2 (Homo sapiens) (Q04721 whole entry, looked up, canonical isoform): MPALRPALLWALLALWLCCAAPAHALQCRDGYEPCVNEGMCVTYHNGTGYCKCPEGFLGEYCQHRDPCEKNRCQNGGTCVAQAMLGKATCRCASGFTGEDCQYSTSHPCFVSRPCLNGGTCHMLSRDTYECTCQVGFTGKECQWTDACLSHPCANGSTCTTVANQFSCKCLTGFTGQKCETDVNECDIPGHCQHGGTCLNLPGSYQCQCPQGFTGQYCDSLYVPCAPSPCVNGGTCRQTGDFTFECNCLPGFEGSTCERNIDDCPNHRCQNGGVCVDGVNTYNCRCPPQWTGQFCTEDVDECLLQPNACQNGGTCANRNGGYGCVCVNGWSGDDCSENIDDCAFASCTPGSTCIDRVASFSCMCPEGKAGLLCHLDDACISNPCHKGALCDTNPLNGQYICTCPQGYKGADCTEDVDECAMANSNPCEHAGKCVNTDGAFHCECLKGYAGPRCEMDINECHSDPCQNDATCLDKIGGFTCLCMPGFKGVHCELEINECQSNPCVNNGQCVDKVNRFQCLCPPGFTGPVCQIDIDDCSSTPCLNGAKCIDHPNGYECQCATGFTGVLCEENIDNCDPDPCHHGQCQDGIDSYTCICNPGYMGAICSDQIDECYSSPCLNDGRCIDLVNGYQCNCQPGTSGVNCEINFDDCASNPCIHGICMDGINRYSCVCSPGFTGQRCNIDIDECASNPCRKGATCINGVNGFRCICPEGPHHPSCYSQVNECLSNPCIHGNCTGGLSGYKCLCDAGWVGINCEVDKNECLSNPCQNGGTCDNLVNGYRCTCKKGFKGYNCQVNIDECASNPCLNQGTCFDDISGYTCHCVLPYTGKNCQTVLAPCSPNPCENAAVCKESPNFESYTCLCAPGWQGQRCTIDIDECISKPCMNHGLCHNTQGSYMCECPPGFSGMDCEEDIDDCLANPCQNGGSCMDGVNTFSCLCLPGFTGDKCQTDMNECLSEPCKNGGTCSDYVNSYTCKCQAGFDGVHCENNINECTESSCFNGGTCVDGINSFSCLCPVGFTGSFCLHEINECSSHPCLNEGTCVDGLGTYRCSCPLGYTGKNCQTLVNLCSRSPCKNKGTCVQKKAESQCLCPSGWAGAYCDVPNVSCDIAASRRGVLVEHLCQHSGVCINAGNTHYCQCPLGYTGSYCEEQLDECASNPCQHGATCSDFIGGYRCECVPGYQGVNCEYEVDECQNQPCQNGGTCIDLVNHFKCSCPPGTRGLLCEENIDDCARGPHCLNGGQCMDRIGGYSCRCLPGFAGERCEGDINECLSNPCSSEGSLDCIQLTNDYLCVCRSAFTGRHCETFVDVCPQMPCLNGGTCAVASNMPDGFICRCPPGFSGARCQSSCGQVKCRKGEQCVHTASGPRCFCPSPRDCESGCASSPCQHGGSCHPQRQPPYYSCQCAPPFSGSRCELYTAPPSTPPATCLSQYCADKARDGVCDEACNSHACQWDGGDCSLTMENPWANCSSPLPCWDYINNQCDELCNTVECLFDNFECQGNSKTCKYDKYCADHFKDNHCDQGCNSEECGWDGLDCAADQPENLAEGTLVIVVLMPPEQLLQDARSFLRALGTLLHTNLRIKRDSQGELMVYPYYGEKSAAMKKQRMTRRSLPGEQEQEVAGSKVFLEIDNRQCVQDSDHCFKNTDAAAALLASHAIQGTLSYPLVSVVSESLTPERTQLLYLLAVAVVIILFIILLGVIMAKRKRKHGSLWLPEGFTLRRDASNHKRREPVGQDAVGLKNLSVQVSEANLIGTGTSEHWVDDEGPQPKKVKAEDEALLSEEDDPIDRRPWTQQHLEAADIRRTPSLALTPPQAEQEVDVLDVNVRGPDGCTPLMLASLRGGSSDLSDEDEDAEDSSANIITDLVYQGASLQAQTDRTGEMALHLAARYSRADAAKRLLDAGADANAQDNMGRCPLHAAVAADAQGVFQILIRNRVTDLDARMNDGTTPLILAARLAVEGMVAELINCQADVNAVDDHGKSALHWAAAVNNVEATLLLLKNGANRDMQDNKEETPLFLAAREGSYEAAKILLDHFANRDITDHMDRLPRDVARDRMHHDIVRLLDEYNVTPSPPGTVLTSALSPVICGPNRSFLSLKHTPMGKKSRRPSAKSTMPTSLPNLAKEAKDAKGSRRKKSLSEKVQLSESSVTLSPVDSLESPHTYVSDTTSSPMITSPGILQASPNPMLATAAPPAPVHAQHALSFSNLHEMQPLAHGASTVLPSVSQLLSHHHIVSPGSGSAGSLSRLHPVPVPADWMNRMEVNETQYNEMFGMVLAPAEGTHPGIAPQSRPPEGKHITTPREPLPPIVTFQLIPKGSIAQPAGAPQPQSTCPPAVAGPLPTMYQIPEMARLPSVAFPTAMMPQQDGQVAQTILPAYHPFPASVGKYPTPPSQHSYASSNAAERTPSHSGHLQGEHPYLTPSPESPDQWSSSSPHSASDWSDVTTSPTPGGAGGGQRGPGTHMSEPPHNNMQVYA
Sequence of Pro-neuregulin-1, membrane-bound isoform (Homo sapiens) (Q02297 whole entry, looked up, the tested form may be a part, canonical isoform): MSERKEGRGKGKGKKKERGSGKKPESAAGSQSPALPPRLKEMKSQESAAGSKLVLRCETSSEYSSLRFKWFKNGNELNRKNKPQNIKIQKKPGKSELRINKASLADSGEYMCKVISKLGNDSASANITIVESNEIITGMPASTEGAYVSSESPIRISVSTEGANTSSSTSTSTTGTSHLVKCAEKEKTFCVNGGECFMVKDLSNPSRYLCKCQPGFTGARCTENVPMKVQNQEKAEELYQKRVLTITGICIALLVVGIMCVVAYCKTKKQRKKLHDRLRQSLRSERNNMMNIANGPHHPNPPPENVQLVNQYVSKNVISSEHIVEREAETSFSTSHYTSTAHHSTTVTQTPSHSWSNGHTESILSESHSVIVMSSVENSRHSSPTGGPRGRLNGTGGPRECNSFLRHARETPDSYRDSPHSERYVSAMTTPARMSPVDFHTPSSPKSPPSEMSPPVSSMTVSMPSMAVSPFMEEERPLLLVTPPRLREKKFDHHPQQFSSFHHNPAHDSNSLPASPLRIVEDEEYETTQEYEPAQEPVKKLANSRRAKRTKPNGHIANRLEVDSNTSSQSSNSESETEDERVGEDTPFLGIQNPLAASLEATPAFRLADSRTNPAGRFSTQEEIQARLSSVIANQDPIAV

With `CCOC(=O)C[C@H]1[C@H](OC(=O)Cc2ccc3c(c2)OCO3)[C@@H](NC(=O)CC(C)C)c2cc(OCCCO)ccc2N1C(=O)Cc1ccc(OC)cc1`, the composite z-score in [1] was -0.244; in [2] it was 0.0682; in assay [3], -0.114; in assay [4], 0.103; in assay [5], -0.0727; in [6], -0.308. In addition, the composite z-score in assay [7] is 0.258; in assay [9], -0.207; in assay [10], -0.245; in [11], 0.336; in [15] it was 1.09; in assay [17], -0.134. Also, the composite z-score was -0.0273 in [18], 0.0046 in [19] and -0.111 in [20]. Besides, the z-score is -2.61 (inactive) in assay [8]; -1.88 (inactive) in assay [12]; -0.843 (inactive) in assay [13]; -0.733 (inactive) in assay [14]; 1.38 (inactive) in assay [16].
As for `O[C@@H](Cc1ccccc1)[C@@H](/C=C/C1CC1)N(CC#Cc1ccccc1)Cc1cccc(Cl)c1`, the composite z-score is 1.39 in assay [1]; -0.393 in [2]; -0.129 in [3]; -1.06 in assay [4]; -1.32 in assay [5]; -0.34 in [6]. Besides, the composite z-score in assay [7] is -0.162; in [9], -0.959; in [10], -0.227; in assay [11], -0.235; in assay [15] it was -0.0561; in [17] it was 0.146. Further, the composite z-score was -1.4 in assay [18], -1.08 in assay [19] and -0.398 in [20]. Besides, the z-score in assay [8] is -0.976 (inactive); in assay [12], 0.949 (inactive); in assay [13] it was 0.322 (inactive); in assay [14], -0.0243 (inactive); in assay [16] it was 1.37 (inactive).
In the case of `Cc1ccc(S[C@]2(C(=O)NCC(F)(F)F)CC(=O)N(Cc3ccccc3C(F)(F)F)[C@@H]2c2ccc(CO)cc2I)cc1`, the composite z-score in assay [1] was 0.52; in assay [2], -0.893; in assay [3], -0.157; in [4] it was -0.954; in [5], -1.15; in assay [6] it was -0.12. Further, the composite z-score in assay [7] is 0.124; in assay [9], -0.818; in assay [10], -0.236; in assay [11], -0.987; in assay [15], 0.779; in assay [17] it was -0.072. Also, the results for the composite z-score in assay [18], in assay [19] and in assay [20] were -0.859, -1.45 and -0.254, respectively. Also, the z-score was -1.24 (inactive) in [8]; -1.54 (inactive) in assay [12]; -2.79 (inactive) in assay [13]; 1.65 (inactive) in [14]; 0.625 (inactive) in [16].
For `CN(C)c1ccc(C(O)C2C=CC3C(=O)N(c4ccccc4)C(=O)C3N2Nc2ccc([N+](=O)[O-])cc2)cc1` (stereo not given), the composite z-score in assay [1] is 0.155; in assay [2], 0.456; in [3], 0.0495; in assay [4], 0.551; in [5], 1.52; in [6], 1.42. The composite z-score in [7] was determined as 1.14; in [9] it was 1.63; in assay [10] it was 0.0373; in assay [11], 1.44; in [15] it was 2.98; in assay [17], 0.401. Besides, the results for the composite z-score in assay [18], in [19] and in assay [20] were 0.037, 1.13 and -0.0234, respectively. Further, the z-score in assay [8] is 0.975 (inactive); in assay [12] it was 0.0475 (inactive); in [13], -1.3 (inactive); in [14], 2.39 (inactive); in [16], -0.564 (inactive).
